About 8,800 targets were measured; listed, in parts, are those with a hit and a random draw of the rest. About 0.5% of all pairs of compound and target were hits. Values without a mark were called inactive.
Experiments:
Experiment in all cases: log2 fold change, soluble protein after heating vs DMSO (PISA); higher = thermal stabilisation; K562 lysate, 10 uM; active = over 0.2 and 3.5 SD of the protein, either way, in both replicates (recomputed)
[1] = compound: CCCS(=O)(=O)Nc1ccc(F)c(C(=O)c2c[nH]c3ncc(-c4ccc(Cl)cc4)cc23)c1F [vemurafenib]
In short: (§1)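 Pellets of K562 cells were dounce-homogenised in PBS pH 7.4 with 1 mM MgCl2, and the crude extract was held at 1 mg/mL protein for a 30 min treatment with 10 μM compound. Aliquots were heated for 3 min over 48°C-58°C and pooled before NP-40 was added to 0.5% at 4°C. The supernatant from 21,000xg for 90 min was quantified by TMTpro 16plex LC-MS/MS with channel sums equalised. Values are reported from duplicates as log-two fold change in thermal stability relative to solvent controls.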

[2] = compound: CCCS(=O)(=O)Nc1ccc(F)c(C(=O)c2c[nH]c3ncc(Cl)cc23)c1F
In short: as §1

[3] = compound: CCN(CCCOc1ccc2c(Nc3cc(CC(=O)Nc4cccc(F)c4)[nH]n3)ncnc2c1)CCOP(=O)(O)O [barasertib]
In short: as §1

[4] = compound: CC[C@@H]1C(=O)N(C)c2cnc(Nc3ccc(C(=O)NC4CCN(C)CC4)cc3OC)nc2N1C1CCCC1
In short: as §1

[5] = compound: CC[C@@H]1C(=O)N(C)c2cnc(Nc3ccc(C(=O)N[C@H]4CC[C@H](N5CCN(CC6CC6)CC5)CC4)cc3OC)nc2N1C(C)C [volasertib]
In short: as §1

[6] = compound: CCn1c(C(=O)N(C2CC2)C2CC2)cc2c3c(ncn3C)c(Nc3cc(C)n(C)n3)nc21
In short: as §1

[7] = compound: CCn1cc(-c2ccnc3[nH]c(-c4cccc(CN(C)C)c4)cc23)c(-c2ccc(NC(=O)N(C)C)cc2)n1
In short: as §1

[8] = compound: CN1CCC(CNc2ccc3ncc(-c4cccc(OC(F)(F)F)c4)n3n2)CC1
In short: as §1

[9] = compound: CN1CCN(CCOc2cc(OC3CCOCC3)c3c(Nc4c(Cl)ccc5c4OCO5)ncnc3c2)CC1 [saracatinib]
In short: as §1

[10] = compound: CN1CCN(c2nc(C3=C(c4c[nH]c5ccccc45)C(=O)NC3=O)c3ccccc3n2)CC1 [sotrastaurin]
In short: as §1

[11] = compound: CN1CC[C@H](c2c(O)cc(O)c3c(=O)cc(-c4ccccc4Cl)oc23)[C@H](O)C1 [alvocidib]
In short: as §1

[12] = compound: CN1CCc2c(c3ccccc3n2Cc2ccc(C(=O)NO)cc2)C1 [Tubastatin A]
In short: as §1

[13] = compound: CNC(=O)C1=CC=CC=C1NC2=NC(=NC=C2Cl)NC3=C(C=C(C=C3)N4CCOCC4)OC
In short: as §1

[14] = compound: CNC(=O)c1ccc(Nc2ncc(C(F)(F)F)c(NCc3nccnc3N(C)S(C)(=O)=O)n2)cc1 [defactinib]
In short: as §1

[15] = compound: CNc1nc(-c2ccc3c(N)n[nH]c3c2)cc(N2C[C@@H](C(=O)NC3CCCCC3)CC[C@H]2C)n1
In short: as §1

[16] = compound: COC(=O)N[C@@H](C)CNc1nccc(-c2cn(C(C)C)nc2-c2cc(Cl)cc(NS(C)(=O)=O)c2F)n1 [encorafenib]
In short: as §1

[17] = compound: COC(=O)[C@H](CCSC)NC(=O)C1=C(C=C(C=C1)NC[C@H](CS)N)C2=CC=CC=C2
In short: as §1

[18] = compound: COc1cc(Nc2ncc3c(n2)-c2ccc(Cl)cc2C(c2c(F)cccc2OC)=NC3)ccc1C(=O)O [alisertib]
In short: as §1

[19] = compound: COc1cc2nc(-c3cc(F)ccc3O)nc(N[C@@H]3CNC[C@H]3C(C)(C)O)c2cc1OC
In short: as §1

[20] = compound: COc1cc2ncnc(Nc3ccc(F)c(Cl)c3)c2cc1OCCCN1CCOCC1 [gefitinib]
In short: as §1

UniProt Q9H204, sequence (Q9H204 whole entry, looked up): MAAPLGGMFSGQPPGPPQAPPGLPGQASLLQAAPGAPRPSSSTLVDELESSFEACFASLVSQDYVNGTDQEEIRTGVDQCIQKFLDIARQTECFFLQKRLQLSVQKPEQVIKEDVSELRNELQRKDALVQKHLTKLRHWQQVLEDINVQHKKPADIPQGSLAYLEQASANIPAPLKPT
UniProt Q9Y2E5, sequence (Q9Y2E5 whole entry, looked up): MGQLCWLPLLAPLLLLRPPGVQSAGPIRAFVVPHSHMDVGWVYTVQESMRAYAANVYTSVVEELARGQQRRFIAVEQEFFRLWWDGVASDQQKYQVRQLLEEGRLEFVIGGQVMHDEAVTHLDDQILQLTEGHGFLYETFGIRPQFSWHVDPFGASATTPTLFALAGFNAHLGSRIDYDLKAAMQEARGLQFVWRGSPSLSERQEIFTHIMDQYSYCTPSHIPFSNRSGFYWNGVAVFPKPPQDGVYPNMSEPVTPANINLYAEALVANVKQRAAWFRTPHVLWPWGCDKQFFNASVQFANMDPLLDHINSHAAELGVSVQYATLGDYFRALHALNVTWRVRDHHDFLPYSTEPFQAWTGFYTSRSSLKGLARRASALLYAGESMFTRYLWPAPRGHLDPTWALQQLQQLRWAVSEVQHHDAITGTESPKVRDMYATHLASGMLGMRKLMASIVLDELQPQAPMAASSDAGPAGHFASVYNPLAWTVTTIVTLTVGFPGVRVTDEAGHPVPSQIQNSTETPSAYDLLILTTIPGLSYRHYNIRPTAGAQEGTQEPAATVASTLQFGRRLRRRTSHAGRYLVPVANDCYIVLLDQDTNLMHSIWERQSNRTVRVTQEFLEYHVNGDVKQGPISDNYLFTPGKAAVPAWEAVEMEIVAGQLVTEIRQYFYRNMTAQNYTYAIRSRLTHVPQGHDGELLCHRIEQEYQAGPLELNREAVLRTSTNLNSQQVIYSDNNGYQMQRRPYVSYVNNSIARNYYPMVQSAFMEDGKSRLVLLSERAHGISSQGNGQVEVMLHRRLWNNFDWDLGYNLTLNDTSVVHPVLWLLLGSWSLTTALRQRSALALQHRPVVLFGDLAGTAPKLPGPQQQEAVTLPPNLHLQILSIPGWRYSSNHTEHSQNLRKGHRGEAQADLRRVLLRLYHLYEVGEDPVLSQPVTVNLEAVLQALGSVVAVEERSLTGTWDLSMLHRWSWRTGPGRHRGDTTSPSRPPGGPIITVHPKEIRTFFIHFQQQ
UniProt P53778, sequence (P53778 whole entry, looked up): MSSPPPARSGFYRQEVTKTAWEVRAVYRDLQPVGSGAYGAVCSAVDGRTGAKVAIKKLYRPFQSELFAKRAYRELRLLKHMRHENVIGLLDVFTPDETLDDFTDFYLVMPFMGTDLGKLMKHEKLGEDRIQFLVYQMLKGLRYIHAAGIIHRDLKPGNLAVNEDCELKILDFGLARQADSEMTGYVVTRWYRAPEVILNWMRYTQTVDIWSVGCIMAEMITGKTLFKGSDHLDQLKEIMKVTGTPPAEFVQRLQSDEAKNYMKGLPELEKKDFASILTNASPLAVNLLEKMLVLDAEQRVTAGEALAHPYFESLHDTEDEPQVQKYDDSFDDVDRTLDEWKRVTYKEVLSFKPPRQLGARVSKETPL
UniProt O15243, sequence (O15243 whole entry, looked up): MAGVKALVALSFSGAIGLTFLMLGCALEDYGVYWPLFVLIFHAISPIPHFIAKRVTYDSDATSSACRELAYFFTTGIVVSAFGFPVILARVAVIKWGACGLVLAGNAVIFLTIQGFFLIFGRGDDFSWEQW
UniProt O95396, sequence (O95396 whole entry, looked up): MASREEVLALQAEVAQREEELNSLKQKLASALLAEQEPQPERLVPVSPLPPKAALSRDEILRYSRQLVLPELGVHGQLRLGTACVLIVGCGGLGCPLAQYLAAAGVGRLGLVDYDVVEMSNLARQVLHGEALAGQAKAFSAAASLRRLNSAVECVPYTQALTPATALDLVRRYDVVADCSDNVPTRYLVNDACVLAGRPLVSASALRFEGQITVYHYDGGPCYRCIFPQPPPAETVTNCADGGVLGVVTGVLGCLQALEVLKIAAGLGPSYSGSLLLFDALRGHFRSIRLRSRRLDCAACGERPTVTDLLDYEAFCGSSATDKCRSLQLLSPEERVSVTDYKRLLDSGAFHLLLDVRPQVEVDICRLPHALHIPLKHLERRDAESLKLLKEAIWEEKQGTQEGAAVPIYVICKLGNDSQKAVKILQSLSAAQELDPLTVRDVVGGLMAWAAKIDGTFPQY
UniProt Q71SY5, sequence (Q71SY5 whole entry, looked up): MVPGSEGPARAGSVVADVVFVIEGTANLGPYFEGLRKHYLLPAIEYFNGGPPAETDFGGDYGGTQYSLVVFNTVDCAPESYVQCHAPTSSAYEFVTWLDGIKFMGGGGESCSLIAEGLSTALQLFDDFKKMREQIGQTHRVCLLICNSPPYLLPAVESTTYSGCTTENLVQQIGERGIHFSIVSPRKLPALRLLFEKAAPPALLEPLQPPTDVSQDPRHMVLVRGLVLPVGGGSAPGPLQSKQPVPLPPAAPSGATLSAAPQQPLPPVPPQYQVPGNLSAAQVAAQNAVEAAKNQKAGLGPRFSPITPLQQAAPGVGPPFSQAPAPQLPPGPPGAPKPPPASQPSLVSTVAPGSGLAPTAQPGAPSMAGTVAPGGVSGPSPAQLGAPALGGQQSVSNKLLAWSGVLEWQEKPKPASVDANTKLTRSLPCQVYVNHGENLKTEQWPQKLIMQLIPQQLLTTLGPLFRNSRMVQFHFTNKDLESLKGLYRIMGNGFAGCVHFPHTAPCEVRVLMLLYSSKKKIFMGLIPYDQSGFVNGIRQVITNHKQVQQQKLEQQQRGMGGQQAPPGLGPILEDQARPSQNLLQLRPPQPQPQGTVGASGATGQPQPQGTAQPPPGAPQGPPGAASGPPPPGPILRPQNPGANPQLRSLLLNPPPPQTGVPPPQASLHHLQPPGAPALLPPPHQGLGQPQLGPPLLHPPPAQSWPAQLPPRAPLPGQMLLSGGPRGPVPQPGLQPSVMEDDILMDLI
UniProt Q9NZL9, sequence (Q9NZL9 whole entry, looked up): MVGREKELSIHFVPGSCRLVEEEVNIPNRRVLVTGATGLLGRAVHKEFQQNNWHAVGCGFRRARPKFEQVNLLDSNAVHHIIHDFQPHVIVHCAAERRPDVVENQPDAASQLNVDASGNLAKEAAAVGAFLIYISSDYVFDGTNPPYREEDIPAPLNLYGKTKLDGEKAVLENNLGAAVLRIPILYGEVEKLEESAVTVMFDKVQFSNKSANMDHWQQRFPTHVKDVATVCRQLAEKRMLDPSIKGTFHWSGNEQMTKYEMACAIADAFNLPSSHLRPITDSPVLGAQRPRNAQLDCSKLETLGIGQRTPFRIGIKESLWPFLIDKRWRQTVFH
UniProt Q07866, sequence (Q07866 whole entry, looked up): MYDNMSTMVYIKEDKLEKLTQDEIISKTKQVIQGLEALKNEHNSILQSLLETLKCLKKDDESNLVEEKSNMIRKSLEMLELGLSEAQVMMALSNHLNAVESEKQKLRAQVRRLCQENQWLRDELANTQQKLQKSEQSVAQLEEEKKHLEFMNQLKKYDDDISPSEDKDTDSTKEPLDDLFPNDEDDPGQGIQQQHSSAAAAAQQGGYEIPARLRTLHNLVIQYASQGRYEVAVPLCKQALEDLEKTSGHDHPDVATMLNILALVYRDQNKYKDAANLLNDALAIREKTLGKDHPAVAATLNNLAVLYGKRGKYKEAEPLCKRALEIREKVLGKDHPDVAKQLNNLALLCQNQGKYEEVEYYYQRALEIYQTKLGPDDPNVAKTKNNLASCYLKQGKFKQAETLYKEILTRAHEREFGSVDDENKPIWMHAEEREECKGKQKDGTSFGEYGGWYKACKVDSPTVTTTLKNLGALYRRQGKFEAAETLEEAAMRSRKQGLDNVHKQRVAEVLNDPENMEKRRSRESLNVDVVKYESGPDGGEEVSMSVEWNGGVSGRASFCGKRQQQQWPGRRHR
UniProt A1L020, sequence (A1L020 whole entry, looked up): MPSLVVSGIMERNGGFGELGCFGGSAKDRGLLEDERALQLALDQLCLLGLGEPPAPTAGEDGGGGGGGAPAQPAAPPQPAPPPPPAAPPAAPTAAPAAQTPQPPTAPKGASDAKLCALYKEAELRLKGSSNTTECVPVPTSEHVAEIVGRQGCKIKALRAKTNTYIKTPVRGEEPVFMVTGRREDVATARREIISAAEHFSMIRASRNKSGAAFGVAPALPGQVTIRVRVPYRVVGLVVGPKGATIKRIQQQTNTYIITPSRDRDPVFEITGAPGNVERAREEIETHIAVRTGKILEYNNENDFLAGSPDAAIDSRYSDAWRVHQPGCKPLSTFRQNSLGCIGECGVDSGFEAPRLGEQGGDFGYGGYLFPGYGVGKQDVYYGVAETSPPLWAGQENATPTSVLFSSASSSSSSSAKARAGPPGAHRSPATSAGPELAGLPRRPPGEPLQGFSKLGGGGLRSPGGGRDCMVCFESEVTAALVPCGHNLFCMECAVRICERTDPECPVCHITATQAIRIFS
UniProt Q53G59, sequence (Q53G59 whole entry, looked up): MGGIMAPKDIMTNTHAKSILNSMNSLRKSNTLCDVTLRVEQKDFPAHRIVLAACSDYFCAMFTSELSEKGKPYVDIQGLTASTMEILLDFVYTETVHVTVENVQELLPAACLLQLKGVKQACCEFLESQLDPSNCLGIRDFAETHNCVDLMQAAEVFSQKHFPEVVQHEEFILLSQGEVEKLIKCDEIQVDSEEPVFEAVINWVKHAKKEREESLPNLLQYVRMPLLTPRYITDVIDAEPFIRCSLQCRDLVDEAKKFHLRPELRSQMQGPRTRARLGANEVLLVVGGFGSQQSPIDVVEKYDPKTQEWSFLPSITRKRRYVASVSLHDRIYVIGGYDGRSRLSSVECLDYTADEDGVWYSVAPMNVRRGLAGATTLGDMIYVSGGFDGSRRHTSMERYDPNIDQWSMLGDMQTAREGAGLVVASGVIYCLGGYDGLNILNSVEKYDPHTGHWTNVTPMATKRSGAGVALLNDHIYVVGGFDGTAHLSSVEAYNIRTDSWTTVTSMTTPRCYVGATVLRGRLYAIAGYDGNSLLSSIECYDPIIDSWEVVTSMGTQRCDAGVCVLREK

Target	log2 fold change [1]	log2 fold change [2]	log2 fold change [3]	log2 fold change [4]	log2 fold change [5]	log2 fold change [6]	log2 fold change [7]	log2 fold change [8]	log2 fold change [9]	log2 fold change [10]	log2 fold change [11]	log2 fold change [12]	log2 fold change [13]	log2 fold change [14]	log2 fold change [15]	log2 fold change [16]	log2 fold change [17]	log2 fold change [18]	log2 fold change [19]	log2 fold change [20]
MICB, A0A140T979	-0.054	0.098	0.039	0.223	-0.072	-0.084	-0.05	0.066	0.019	0.096	0.01	-0.005	-0.09	0.021	0.084	-0.027	-0.506 (active)	-0.043	0.804 (active)	-0.012
KLHL12 isoform 2 (UniProt Q53G59)	0.038	0.061	-0.413 (active)		-0.045	0.118			0.064	-0.045		-0.156	-0.051	-0.025	-0.02			0.023	0.086	-0.048
MARCHF6 (UniProt O60337)	0.043	0.052	0.233	0.038	0.078		-0.023	0.013	-0.13	0.034	0.07		-0.039	0.046	0.084	0.08	-0.05	-0.321	0.008	0.019
MAT2B (UniProt Q9NZL9)	0.036	0.016	0.001	-0.019	-0.006	-0.015	0.13	0	-0.018	0.013	-0.028	0.063	-0.013	0.003	-0.01	-0.009	-0.006	0.032	0.016	-0.006
KIFC3 isoform 6 (UniProt Q9BVG8)	0.052		0.025	0.409			0.284	0.256	0.005	0.028	-0.786 (active)		0.003	-0.255	0.308	-0.053	0.04			
MAPKAP1 (UniProt Q9BPZ7)				0.031		0.005			0.057	-0.045		-0.125	-0.119		0.081	-0.051	0.036	-0.094		0.07
MEX3A (UniProt A1L020)	-0.094					0.191			0.055			0.037		-0.068	0.037			-0.097		0.207
METTL21A (UniProt Q8WXB1)		0.04	0.062		-0.034	-0.054	-0.011	0.049	0.263 (active)	0.04	0.009	0.052	0.087		0			0.004	0.011	-0.028
LRPPRC (UniProt H7C3W8)	0.566													-0.063						
LRRC9 (UniProt Q6ZRR7)	-0.011			-0.022			-0.25	0.131		0.01	0.911			-0.056		-0.022	0.003			
MED25 isoform 3 (UniProt Q71SY5)		0.018	0.034	-0.256 (active)	-0.032	-0.046	0.013	-0.056	0.032	0.083	0	0.056	-0.033		-0.022	-0.123	0.005	0.125	0.01	-0.029
MAP3K4 isoform 2 (UniProt Q9Y6R4)										-0.004										
MRPL27 (UniProt Q9P0M9)		-0.051	-0.01	0.076	0.017	-0.006	0.926 (active)	-0.218	0.009	0.05	0.082	-0.017	0.016		-0.028	-0.047	0.008	-0.019	0	0.022
KIF18B (UniProt Q86Y91)		0.017		0.221	-0.046				0.04	0.106					-0.067	-0.159	-0.04		0.046	
MAPK12 (UniProt P53778)	0.084		-0.033	0.105		-0.029	0.974 (active)	-0.169	0.023			0.022	0.025	-0.077	0.054	-0.001	0.035	-0.114		-0.057
KRI1 (UniProt Q8N9T8)	-0.079		-0.03	0.005		0.021	-0.005	-0.014	0	0.008	0.017	-0.113	0.016	0.019	-0.012	0.038	0.009	0.042		-0.106
KLC1 isoform 10 (UniProt Q07866)			0.238	0.152									0.147			0.06	-0.109			
LEPROT (UniProt O15243)		0.112	0.042	0.144	0.102	-0.086	-0.043	-0.02		-0.009	0.006	0.01	0			-0.003	0.01		0.022	
MAN2B2 (UniProt Q9Y2E5)		-0.028	-0.047	-0.013	-0.006	-0.022	0.648 (active)	-0.649 (active)	-0.053	-0.024	0.199	0.029	-0.006		0.059	-0.004	0.073	0.032	0.049	-0.017
KIF26A (UniProt Q9ULI4)	0.135		0	0.08		-0.01	-0.076	-0.005	-0.067	-0.033	0.022	0.566 (active)	-0.149	-0.105	-0.021	-0.052	0.035	0.004		0.056
MRC2 (UniProt Q9UBG0)				0.205			0.053	0.124	0.301	-0.054	0.04		-0.062		0.05	0.031	-0.301	-0.075		0.046
MED28 (UniProt Q9H204)		-0.004			0.096	0.053	-0.063	0.322	-0.032	-0.028	-0.292	0.05	0.14		0.081			0.011	-0.024	-0.217
KIF2A isoform 2 (UniProt O00139)							0.129	0.316			0.153									
MOCS3 (UniProt O95396)	-0.12		-0.018	-0.038		0.037	-0.273	0.264	0.06	0.11	-0.213	-0.082	0.111	-0.161	-0.008	0.056	-0.094	0.031		-0.231
